# Assay outcomes from PubChem.
# In the library only some 1.6% were active in any assay of this set; here they are far more common.
# STAT1 inh = STAT1 signaling inhibitors, primary screen, cell-based, HTS, luciferase reporter. NIH 3T3 STAT1-luciferase reporter, IFN-gamma, luminescence. inhibition, % at 5.5 µM. actives 0.35% (n = 200,000). AID 920, 2007;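 active = inhibition above a set limit, the mean inhibition across all tested compounds plus 3 SD, cut at about 34% in these data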
# Platelet DG rel = inhibitors of platelet dense granule secretion, primary screen, cell-based, MLPCN, human platelets. human platelet-rich plasma, SFLLRN dense granule ATP release, luminescence. inhibition, %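 (compounds screened at 7.5 µM in platelet-rich plasma)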. actives 0.22% (n = 300,000);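 active = mean replicate score, as percent of positive control, at or above 50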
# TRAIL sens C8 = viability loss with TRAIL in NB7+C8 cells, primary screen, TRAIL sensitizer project, cell-based, ATPlite luminescence; inhibition (viability loss, TRAIL sensitization), % at 10 µM; actives 1% (n = 360,000); AID 624354, 2012;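 active = compounds causing at least 50% loss of cell viability in the single-dose screen, relative to plate controls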
# STAT3 inh-1 = IL-6 driven STAT3 reporter inhibitors, primary screen, U3A cells, luciferase, luminescence, MLSCN library | actives 0.89% (n = 190,000) | IL-6 STAT3-luciferase reporter; host cell line lacks STAT1 | inhibition, % at 5.5 µM | AID 862, 2007;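 active = inhibition above the mean inhibition across all screened compounds plus 3 SD, cut at about 44% in these data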
# PPC-1+TRAIL kill = compounds killing PPC-1 cancer cells with TRAIL present, primary screen, TRAIL potentiator project, ATPLite luminescence, uHTS; cell killing (% activity), % at 4 µM or 5 µM; actives 0.41% (n = 220,000); PPC-1 cells + TRAIL, ATPLite viability luminescence; AID 1443, 2008;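 active = cell killing above 50% in the first pass at 4 µM, then a duplicate retest at 5 µM averaging 50% or more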
# STAT3 inh-2 = STAT3 reporter inhibitors, retest of hits, confirmation, U3A cells, luciferase, luminescence | inhibition, % at 5.7 µM | IL-6 STAT3 luciferase reporter; cell line lacks STAT1 | shares compounds with STAT3 inh-1 | AID 1265, 2008 | actives 45% (n = 1,200);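 active = inhibition above the hit cutoff computed for the primary STAT3 screen, cut at about 44% in these data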
# NFkB inh 2 = NF-kB reporter inhibitors in human cells, confirmation, counter-screen for STAT3 inhibitor project, cell-based, HEK293T, luciferase, TNF-alpha stimulus. actives 36% (n = 1,200). inhibition, % at 5.7 µM. AID 1308, 2008. shares compounds with STAT3 inh-1. TNF-alpha induced;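 active = inhibition above the mean of solvent-only control wells plus 3 SD, cutoff set per campaign, cut at about 13% in these data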
# STAT1 inh STAT3c = STAT1 reporter inhibitors, IFN-gamma induced, confirmation, counter-screen for STAT3 inhibitor project, cell-based, NIH 3T3, luciferase luminescence. inhibition, % at 5.7 µM. shares compounds with STAT3 inh-1. NIH 3T3 STAT1-luciferase reporter. actives 27% (n = 1,200);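 active = inhibition above the mean plus 3 SD of solvent-only control wells, limit set per screening run, cut at about 16% in these data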
# A number is an active result; i = inactive; nt = not tested or not shown.
SMILES,STAT1 inh,Platelet DG rel,TRAIL sens C8,STAT3 inh-1,PPC-1+TRAIL kill,STAT3 inh-2,NFkB inh 2,STAT1 inh STAT3c
CCOC(=O)N1CCN(C(=O)C2CCCN(Cc3nc(-c4ccc(Cl)cc4)oc3C)C2)CC1 (centres undefined),i,i,i,74,i,60,23,i
CCc1ccc(NC(=O)c2cc(C(C)C)on2)cc1,i,i,i,48,i,i,i,i
O=C(c1cc(-c2ccc3c(c2)OCO3)on1)N1CCOCC1,i,i,i,52,i,i,i,i
Cc1cc(N2CCN(C(C(=O)NC3CCCC3)c3ccc(F)cc3)CC2)c2ccccc2n1 (centres undefined),nt,nt,i,nt,nt,nt,nt,nt
CN1/C(=C\C(=O)C[n+]2ccc3ccccc3c2)C(C)(C)c2ccccc21,i,i,i,73,i,74,i,i
COc1ccc(CN(C)C(C)C(=O)Nc2ccc(S(=O)(=O)N3CCCC3)cc2)c(OC)c1OC (centres undefined),i,i,nt,45,i,i,i,18
Cc1nc(NC(=O)c2ccccc2)sc1C,nt,i,i,nt,nt,nt,nt,nt
Cc1ccc2cc(C#N)c(NCCNC(=O)C3CC3)nc2c1C,i,i,i,56,i,i,i,i
COc1ccccc1C(=O)Nc1nc(-c2ccc(S(=O)(=O)N3CCOCC3)cc2)cs1,i,i,76,76,i,74,20,20
Cc1ccc(S(=O)(=O)/N=C(\N)Nc2nc(C)c3cc(C)c(C)cc3n2)cc1,i,i,i,44,i,i,i,i
NC(=O)NCCC1=CCCCC1,i,i,i,i,i,nt,nt,nt
COc1ccc(NS(=O)(=O)c2cccc(C(=O)NN=Cc3ccc(OC)c(O)c3)c2)cc1,nt,nt,i,nt,nt,nt,nt,nt
Cc1ccc(C(c2nc3ccccc3[nH]2)n2c(-c3ccccc3)nc3ccccc32)cc1 (centres undefined),nt,nt,i,nt,nt,nt,nt,nt
COc1ccc(C2=Nc3ccccc3N(C(=O)c3ccncc3)C2C(=O)NC(C)C)cc1 (centres undefined),nt,nt,i,nt,nt,nt,nt,nt
Nc1nc2cc(Cl)ccc2cc1C(=O)NCCCc1ccccc1,nt,nt,i,nt,nt,nt,nt,nt
CCC(=O)N1CCCC(C(=O)Nc2nc3ccccc3[nH]2)CC1 (centres undefined),nt,nt,i,nt,nt,nt,nt,nt
N/C(=N/O)c1nc(N2CCCC2)nc(N2CCCC2)n1,nt,nt,i,nt,nt,nt,nt,nt
Cc1cc(N2CCCCC2)nc(NCc2ccccc2)n1,i,i,i,46,i,i,i,21
Cc1ccc(-n2c(SCC(=O)N3CCCc4ccccc43)nnc2-c2cccnc2)c(C)c1,i,i,i,i,i,nt,nt,nt
Cc1nnc(NC(=O)Nc2cccc(Cl)c2)s1,i,i,i,i,i,nt,nt,nt
O=C(CCN1C(=O)/C(=C\c2ccccc2F)SC1=S)N1CCCCC1,nt,i,i,nt,nt,nt,nt,nt
C[C@@H](NC(=O)[C@@H]1CCCN1C(=O)[C@@H]1CCCN1C(=O)c1cccs1)c1ccccc1,nt,nt,i,nt,nt,nt,nt,nt
Cc1nc2ccc(NS(=O)(=O)c3ccc4c(c3)OCCO4)cc2s1,i,i,i,71,i,67,26,28
CN(Cc1ccco1)C(=O)[C@H](Cc1ccccc1)NC(=O)CC[C@H]1O[C@@H](n2ccc(=O)[nH]c2=O)[C@H](O)[C@@H]1O,nt,nt,i,nt,nt,nt,nt,nt
O=S(=O)(c1ccc(-c2nc3ccccc3s2)cc1)N1CCCC1,i,i,i,i,i,nt,nt,nt
SMILES,STAT1 inh,Platelet DG rel,TRAIL sens C8,STAT3 inh-1,PPC-1+TRAIL kill,STAT3 inh-2,NFkB inh 2,STAT1 inh STAT3c
Cc1ccc(OCCN2CCN(C(=O)CCC(=O)Nc3nnc(C(C)C)s3)CC2)cc1,i,i,i,50,i,i,i,i
O=C(COC(=O)COc1ccc(Cl)cc1Br)NC1CCCC1,nt,nt,i,nt,nt,nt,nt,nt
COc1ccc(C(C)(NC(C)=O)c2nc(-c3cccc(F)c3)cs2)cc1 (centres undefined),nt,nt,i,nt,nt,nt,nt,nt
Cc1ccc(C(=O)N/N=C\C=C\c2ccccc2[N+](=O)[O-])cn1,i,i,i,i,i,nt,nt,nt
O=C(c1cc(-c2ccc(Cl)cc2Cl)on1)N1CCOCC1,i,i,57,50,i,i,i,i
O=C(OCCN1C(=O)c2cccc3c(N4CCOCC4)ccc(c23)C1=O)c1ccccc1Cl,i,i,i,44,i,47,16,i
CCc1nnc2sc(-c3ccc(NC(=O)c4ccc5c(c4)OCCO5)cc3)nn12,i,i,i,55,i,51,13,32
COc1cccc2c1OC[C@@H](CO)[C@H]2N(C)C(=O)Nc1ccc(Cl)cc1Cl,i,i,i,44,i,i,i,17
CCNC(=O)C1CCCN(C(=O)c2ccccc2)CC1 (centres undefined),nt,nt,i,nt,nt,nt,nt,nt
O=C(c1cc(-c2ccc(F)cc2)on1)N1CCCC1,i,i,i,46,i,i,i,i
CCC[C@@H]1C=C(C(=O)OCC)[C@H](c2ccccc2)N1S(=O)(=O)c1ccc(C)cc1,nt,nt,i,nt,nt,nt,nt,nt
CC(C)[C@@H]1CC[C@@H](C)C[C@H]1O,nt,nt,i,nt,nt,nt,nt,nt
CC(C)(C)C(=O)N1CCC2CC1c1cc(Cl)ccc12 (centres undefined),nt,nt,i,nt,nt,nt,nt,nt
CCCc1nnc(NC(=O)CCC(=O)N2CCN(CCOc3ccc(C)cc3)CC2)s1,i,i,i,50,i,i,i,i
COc1ccc(C(=O)N/N=C/c2c(C)[nH]c(=O)[nH]c2=O)cc1,i,i,i,i,i,nt,nt,nt
CCOC(=O)N1CCC(NC(=O)C2CCCN(Cc3nc(-c4cccc(Cl)c4)oc3C)C2)CC1 (centres undefined),i,i,i,54,i,i,13,24
COc1ccc(CCNc2ccc(N3C(=O)CC(C)C3=O)cc2[N+](=O)[O-])cc1OC (centres undefined),i,i,i,70,i,58,17,i
COCCCNC(=O)COC(=O)c1ccc(-c2nc3ccccc3s2)s1,i,i,i,i,i,nt,nt,nt
Cc1ccc(NC2=CC(=O)C(=O)c3ccccc32)c(C)c1,nt,nt,i,nt,nt,nt,nt,nt
COC(=O)[C@@]12C[C@@H](CC(=O)N3CCSCC3)C(=O)N(Cc3ccco3)C1=CCC(C)(C)C2,nt,nt,i,nt,nt,nt,nt,nt
Cc1ccnc(NC(=O)Nc2cccc(F)c2)c1,i,i,i,46,i,i,i,i
